In PubChem BioAssay (NCATS):
Records with an inconclusive call do not appear. Activity calls are given as the source filed them. Unless noted, the call rests on the fitted dose curve; in most records, active means well fitted curve in the direction sought with a large enough effect; inconclusive means small, poorly fitted or top-dose-only effect, or another doubt; inactive means no such curve, though single readings can be large; an effect the other way counts as inactive or inconclusive.

Assays:
[1] = Cytometric Cell-Based qHTS for Inhibitors of the mTORC1 Signaling Pathway in MEF (Tsc2-/-, p53-/-) Cells (AID 2660);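 further: percent of cells above a phospho-rpS6 to PI ratio cutoff in each well; series mostly up to about 38 µM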
How it was run: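 Tsc2-/-, p53-/- MEFs (empty vector) exposed to compound 24 h at 37 C, fixed, stained with Alexa-488 anti-phospho-rpS6 Ser235/236 and propidium iodide. Acumen laser scanning; phospho-S6/PI ratio thresholded against 7.5 nM rapamycin, reported as % positive cells.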

[2] = biological target: DNA repair nuclease/redox regulator APEX1 (Homo sapiens) (UniProt P27695); assay: qHTS Validation Assay for Inhibitors of the Human Apurinic/apyrimidinic Endonuclease 1 (APE1) (AID 1705; further: potency means the concentration at half of the fitted maximal effect)
Sequence of DNA repair nuclease/redox regulator APEX1 (Homo sapiens) (P27695 whole entry, looked up): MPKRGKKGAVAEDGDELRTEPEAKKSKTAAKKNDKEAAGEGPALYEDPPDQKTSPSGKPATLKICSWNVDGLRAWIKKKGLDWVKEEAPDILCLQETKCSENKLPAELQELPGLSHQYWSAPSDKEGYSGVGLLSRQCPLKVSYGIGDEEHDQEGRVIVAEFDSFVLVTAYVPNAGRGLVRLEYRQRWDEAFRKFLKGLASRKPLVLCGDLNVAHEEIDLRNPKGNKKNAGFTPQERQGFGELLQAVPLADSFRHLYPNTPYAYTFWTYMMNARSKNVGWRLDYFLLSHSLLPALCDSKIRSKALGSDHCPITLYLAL
How it was run: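 Endonuclease activity of human APE1 is followed as dequenching when the enzyme incises a tetrahydrofuran abasic site in a short duplex labelled 5'-TAMRA/3'-BHQ-2 (50 nM final), after 15 min enzyme–compound preincubation at room temperature.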

[3] = Counterscreen for APE1 Inhibitors: Fluorescent Dye Displacement Validation Assay (AID 1707)
How it was run: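 Thiazole Orange (250 nM) bound to 50 nM TAMRA-labelled dsDNA with tetrahydrofuran abasic site; displacement by DNA-binding compounds lowers fluorescence. Buffer 50 mM Tris-HCl pH 7.5, 50 mM NaCl, 2 mM MgCl2, 0.01% Tween-20; endpoint read at 480/540 nm.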

[4] = biological target: Ferritin light chain (Equus caballus) (UniProt P02791); assay: qHTS Validation Assay for Identification of Novel General Anesthetics (AID 2323); further: series mostly up to about 77 µM
Sequence of Ferritin light chain (Equus caballus) (P02791 2-175 limits assumed): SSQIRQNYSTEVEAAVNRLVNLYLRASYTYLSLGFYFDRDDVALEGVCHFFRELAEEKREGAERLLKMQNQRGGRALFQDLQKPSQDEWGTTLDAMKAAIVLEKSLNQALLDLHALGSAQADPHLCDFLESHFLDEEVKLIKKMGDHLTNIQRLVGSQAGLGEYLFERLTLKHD
How it was run: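 Apoferritin from horse spleen (10 uM) was mixed with 1-aminoanthracene at 50% saturation in PBS, then compounds were added. After 10 min at room temperature, fluorescence was read (ex 380 nm, em 535 nm) and normalized to free-probe and complex controls.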

[5] = biological target: ATP-dependent DNA helicase Q1 (Homo sapiens) (UniProt P46063); assay: qHTS Validation Assay for Inhibitors of RecQ-Like Dna Helicase 1 (RECQ1) (AID 2353)
Sequence of ATP-dependent DNA helicase Q1 (Homo sapiens) (P46063 whole entry, looked up): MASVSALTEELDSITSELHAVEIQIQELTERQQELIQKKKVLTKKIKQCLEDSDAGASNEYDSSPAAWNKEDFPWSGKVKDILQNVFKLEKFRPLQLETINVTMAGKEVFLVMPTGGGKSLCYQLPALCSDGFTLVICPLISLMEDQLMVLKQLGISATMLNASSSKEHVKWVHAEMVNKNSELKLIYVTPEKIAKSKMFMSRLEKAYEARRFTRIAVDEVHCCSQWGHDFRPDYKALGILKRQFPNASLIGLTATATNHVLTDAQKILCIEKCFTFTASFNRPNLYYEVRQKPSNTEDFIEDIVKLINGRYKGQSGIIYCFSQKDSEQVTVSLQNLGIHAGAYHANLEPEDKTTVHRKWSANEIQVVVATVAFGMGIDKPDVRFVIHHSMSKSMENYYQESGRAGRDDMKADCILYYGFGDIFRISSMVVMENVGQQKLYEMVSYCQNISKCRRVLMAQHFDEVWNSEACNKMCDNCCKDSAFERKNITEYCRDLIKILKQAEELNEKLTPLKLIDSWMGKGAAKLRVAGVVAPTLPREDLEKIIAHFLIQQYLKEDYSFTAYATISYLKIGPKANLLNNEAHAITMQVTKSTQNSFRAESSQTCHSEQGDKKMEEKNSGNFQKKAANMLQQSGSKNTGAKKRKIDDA
How it was run: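 50 nM RECQ1T1 preincubated 15 min with compound in Tris pH 8.0 buffer with MgCl2, DTT, Tween-20 and 2.5 ug/ml poly(dI-dC); started with 200 nM TAMRA/BHQ-2 forked duplex and 2 mM ATP. Unwinding read as fluorescence (525/598 nm), two reads 2 h apart.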

[6] = biological target: RecQ-like DNA helicase BLM (Homo sapiens) (UniProt P54132); assay: qHTS Validation Assay for Inhibitors of Bloom's syndrome helicase (BLM) (AID 2364)
Sequence of RecQ-like DNA helicase BLM (Homo sapiens) (P54132 whole entry, looked up): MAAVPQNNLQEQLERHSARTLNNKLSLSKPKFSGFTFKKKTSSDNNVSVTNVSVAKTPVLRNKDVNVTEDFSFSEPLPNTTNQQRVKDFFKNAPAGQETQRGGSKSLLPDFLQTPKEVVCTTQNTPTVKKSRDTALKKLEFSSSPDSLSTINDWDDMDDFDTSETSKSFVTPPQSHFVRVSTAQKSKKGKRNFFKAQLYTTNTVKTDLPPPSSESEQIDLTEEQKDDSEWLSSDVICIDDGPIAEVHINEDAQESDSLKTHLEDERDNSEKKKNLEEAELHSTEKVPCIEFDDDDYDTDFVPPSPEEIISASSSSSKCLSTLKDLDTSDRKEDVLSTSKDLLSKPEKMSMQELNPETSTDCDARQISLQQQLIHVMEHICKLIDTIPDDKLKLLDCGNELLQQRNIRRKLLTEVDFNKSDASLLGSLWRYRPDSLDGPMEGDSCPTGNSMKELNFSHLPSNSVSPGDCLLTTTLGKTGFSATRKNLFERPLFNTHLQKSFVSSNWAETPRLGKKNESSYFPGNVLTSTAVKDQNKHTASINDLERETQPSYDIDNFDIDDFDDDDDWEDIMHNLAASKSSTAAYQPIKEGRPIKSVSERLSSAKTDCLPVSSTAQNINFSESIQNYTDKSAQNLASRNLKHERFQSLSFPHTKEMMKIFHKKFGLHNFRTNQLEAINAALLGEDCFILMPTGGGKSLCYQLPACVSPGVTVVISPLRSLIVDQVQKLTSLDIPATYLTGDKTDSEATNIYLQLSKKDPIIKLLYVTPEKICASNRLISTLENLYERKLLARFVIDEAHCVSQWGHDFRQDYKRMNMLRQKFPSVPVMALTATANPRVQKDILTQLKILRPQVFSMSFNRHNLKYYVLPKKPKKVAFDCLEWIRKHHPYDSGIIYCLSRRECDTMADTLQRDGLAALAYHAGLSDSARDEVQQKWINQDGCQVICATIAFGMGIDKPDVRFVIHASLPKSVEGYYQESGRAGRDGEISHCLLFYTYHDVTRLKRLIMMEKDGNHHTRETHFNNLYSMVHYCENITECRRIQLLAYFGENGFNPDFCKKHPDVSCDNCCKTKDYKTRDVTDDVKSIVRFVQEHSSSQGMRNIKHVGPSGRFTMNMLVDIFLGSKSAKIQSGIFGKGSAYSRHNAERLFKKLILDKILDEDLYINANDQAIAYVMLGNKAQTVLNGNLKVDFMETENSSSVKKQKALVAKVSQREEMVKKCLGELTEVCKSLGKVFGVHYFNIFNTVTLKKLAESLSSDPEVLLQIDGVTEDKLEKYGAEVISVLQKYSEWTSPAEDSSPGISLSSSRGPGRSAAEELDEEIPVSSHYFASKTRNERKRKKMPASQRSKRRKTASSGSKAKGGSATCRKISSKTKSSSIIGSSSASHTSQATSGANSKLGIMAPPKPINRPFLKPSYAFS
How it was run: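 BLM 50 nM in 25 mM Tris-HCl pH 8.0, 5 mM NaCl, 2 mM MgCl2, 1 mM DTT, 0.01% Tween-20, 2.5 ug/ml poly(dI-dC); 15 min cpd preinc, RT. Start: 200 nM forked DNA + 2 mM ATP (final). TAMRA read, 2 reads 2 h apart.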

[7] = Cytometry Cell-Based qHTS for Inhibitors of the mTORC1 Signaling Pathway in MEF cells (AID 2668);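 further: Tsc2-/- p53-/- mouse embryonic fibroblasts stably re-expressing wild-type Tsc2; percent cells positive for phospho-rpS6 Ser235/236 relative to propidium iodide stain; series mostly up to about 38 µM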
How it was run: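 Pathway inhibition in WT Tsc2-rescued Tsc2-/-, p53-/- MEFs is measured as the Alexa-488 phospho-rpS6 to propidium iodide intensity ratio after 24 hrs of compound at 37 degree Celsius. PI-stained cell number gives viability.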

[8] = Validation screen for small molecules that induce DNA re-replication in MCF 10A normal breast cells (AID 463097); further: nearly all actives have a fitted effect of over 60% in size; further: potency means the concentration at half of the fitted maximal effect
How it was run: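 DNA re-replication was detected as a rise in nuclei with elevated Hoechst fluorescence after a 48 hr compound exposure of MCF 10A cells at 37 C.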

[9] = qHTS Assay for Identification of Small Molecule Inducers of Hypoxia Response (AID 2120; active means well fitted curve in the direction sought with a large enough effect in the signal ratio, with a control signal flat, not every such curve was filed as active; the % refers to the signal ratio)
How it was run: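 HRE-bla ME-180 cells in Opti-MEM with 0.5% dialyzed FBS, pre-plated 4-5 h, then compound titration for 17 h at 37 degrees Celsius. CCF4 loaded 2.5 h at room temperature; 460/530 nm ratio gave %Activity and AC50 for induction.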

[10] = biological target: Endonuclease 4 (Escherichia coli (strain K12)) (UniProt P0A6C1); assay: Counterscreen for APE1 Inhibitors: qHTS Validation Assay for Inhibitors of Endonuclease IV (AID 1708)
How it was run: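 Concentration-response counterscreen run identically to the APE1 assay: 15 min room-temperature preincubation of 2 nM enzyme with compound, reaction started with 50 nM quenched abasic DNA, progress taken from kinetic fluorescence.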

[11] = qHTS for differential inhibitors of proliferation of Plasmodium falciparum line 7G8 (AID 1815);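 further: parasite growth measured after three days of incubation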; further: potency means the concentration at half of the fitted maximal effect
[12] = qHTS for differential inhibitors of proliferation of Plasmodium falciparum line GB4 (AID 1816); settings: Potency: Plasmodium falciparum GB4 proliferation inhibition;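 further: parasite growth measured after 72 h incubation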; further: potency means the concentration at half of the fitted maximal effect
[13] = qHTS for differential inhibitors of proliferation of Plasmodium falciparum line 3D7 (AID 1876); further: potency means the concentration at half of the fitted maximal effect
[14] = qHTS for differential inhibitors of proliferation of Plasmodium falciparum line D10 (AID 1877);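 further: parasites grown with compound for 72 h before DNA staining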; further: potency means the concentration at half of the fitted maximal effect
[15] = qHTS for differential inhibitors of proliferation of Plasmodium falciparum line Dd2 (AID 1882); settings: Potency: Plasmodium falciparum Dd2 proliferation inhibition; further: nearly all actives have a fitted effect of over 65% in size; further: potency means the concentration at half of the fitted maximal effect
How it was run: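 Dd2-infected erythrocytes (0.3% parasitemia, 2.5% hematocrit final) incubated with compound 72 h at 37 C, 5% CO2; lysed with saponin/Triton buffer containing SYBR Green I, incubated overnight in the dark, then read by fluorescence (485/535 nm). Normalized to 0.29 uM artemisinin and DMSO.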

[16] = qHTS for differential inhibitors of proliferation of Plasmodium falciparum line W2 (AID 1883); settings: Potency: Plasmodium falciparum W2 proliferation inhibition;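 further: parasites grown with compound for 72 h before lysis and staining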; further: potency means the concentration at half of the fitted maximal effect
[17] = qHTS for differential inhibitors of proliferation of Plasmodium falciparum line HB3 (AID 1886); settings: Potency: Plasmodium falciparum HB3 proliferation inhibition;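 further: parasites grown with compound for 72 h before SYBR Green readout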; further: potency means the concentration at half of the fitted maximal effect
[18] = High Content Imaging Cell-Based qHTS for Inhibitors of the mTORC1 Signaling Pathway in MEF (Tsc2-/-, p53-/-) Cells (AID 2666);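 further: percent of cells scored positive for phospho-rpS6 Ser235/236 immunostaining by imaging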
How it was run: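 Read-out: % positive cells per well, with thresholds from highest- and lowest-signal wells, based on phospho-rpS6 (Ser235/236) intensity normalized to Hoechst nuclear stain. Cells: Tsc2-/-, p53-/- MEFs carrying empty vector; compound 24 hrs, 37 degree Celsius.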

[19] = High Content Imaging Cell-Based qHTS for Inhibitors of the mTORC1 Signaling Pathway in MEF Cells (AID 2667);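 further: Tsc2-/- p53-/- MEFs stably re-expressing wild-type Tsc2 exposed 24 h; series mostly up to about 38 µM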
How it was run: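 MEF (Tsc2-/-, p53-/-, WT Tsc2 re-expressed); cpd 24 h, 37 °C; PFA fix; Alexa-488 anti-p-rpS6 Ser235/236, PI, Hoechst; IN Cell imaging; Hoechst/Alexa-488 intensity ratio; % active cells, thresholds set from rapamycin and DMSO wells.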

[20] = qHTS Assay for Modulators of Human Peripheral Myelin Protein 22 (PMP22) Expression/Activity (AID 1967; active means well fitted curve in the direction sought with a large enough effect in the signal ratio; the % refers to the signal ratio)
How it was run: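 Quantitative HTS in a mouse Schwann cell line expressing dual click beetle luciferases: Pmp22 promoter (green) and control EF-alpha promoter (red). After 24h treatment, corrected green/red signal ratio gave %Activity relative to untreated cells.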

Measured: Potency

COc1ccccc1OCCNCC(O)COc1cccc2[nH]c3ccccc3c12 (stereo not given)
inactive: [1]

COc1ccc(CCN(C)CCCC(C#N)(c2ccc(OC)c(OC)c2)C(C)C)cc1OC (stereo not given)
inactive: [2] | [3] | [4] | [5] | [6] | [1] | [7] | [8]

Cc1ccc(-c2cc(C(F)(F)F)nn2-c2ccc(S(N)(=O)=O)cc2)cc1
inactive: [9]

CCC1(c2ccccc2)C(=O)NCNC1=O
not listed: [2] | [9] | [20]
inactive: all other assays above

COc1cc2nc(N3CCN(C(=O)c4ccco4)CC3)nc(N)c2cc1OC
inactive: [2] | [4] | [5] | [6] | [1]
active: [11] 7.94 µM | [12] 12.6 µM | [13] 8.91 µM | [14] 10 µM | [15] 7.94 µM | [16] 5.01 µM | [17] 10 µM | [8] 15.8 µM

CN(Cc1cnc2nc(N)nc(N)c2n1)c1ccc(C(=O)N[C@@H](CCC(=O)O)C(=O)O)cc1
inactive: [10] | [5] | [1] | [18] | [19] | [7] | [8]
active: [2] 20 µM | [11] 0.126 µM | [12] 0.0398 µM | [13] 0.0708 µM | [14] 0.0398 µM | [15] 0.0794 µM | [16] 0.0398 µM | [17] 0.0708 µM

Cc1ccccc1N1C(=O)c2cc(S(N)(=O)=O)c(Cl)cc2NC1C (stereo not given)
not listed: [6] | [9] | [10] | [11] | [16] | [18] | [20]
inactive: all other assays above

NS(=O)(=O)c1cc2c(cc1Cl)NCNS2(=O)=O
not listed: [2] | [9] | [12] | [16] | [18] | [20]
inactive: all other assays above

Cn1c(=O)c2[nH]cnc2n(C)c1=O
not listed: [3] | [9] | [20]
inactive: all other assays above

Cc1cn([C@H]2C[C@H](N=[N+]=[N-])[C@@H](CO)O2)c(=O)[nH]c1=O
inactive: [1] | [18] | [19] | [7]

CC(C)Cc1ccc(C(C)C(=O)O)cc1 (stereo not given)
not listed: [6] | [9] | [10] | [11] | [18] | [20]
inactive: all other assays above

COc1cc2c(c(OC)c1OC)-c1ccc(OC)c(=O)cc1[C@@H](NC(C)=O)CC2
inactive: [2] | [3] | [20] | [9] | [5] | [6] | [1] | [19] | [7]

Clc1ccc2nsnc2c1NC1=NCCN1
inactive: [1] | [18] | [19] | [7]
